Assay results: PubChem BioAssay (Tox21)
Records with an inconclusive call do not appear. Calls of active or inactive are those of the source. Unless noted, calls follow the shape of the full dose curve.

How the values were obtained:
[1] = Nuclear factor erythroid 2-related factor 2/antioxidant responsive element (Nrf2/ARE) small molecule agonists: qHTS cell viability counter screen in human keratinocytes (AID 1919968; active = well fitted curve in the direction sought with a large enough effect in the repeat runs; an effect the other way counts as inactive or inconclusive; also: nearly all actives have a fitted effect of over 55% in size)
In short: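 Viability counter-screen: KeratinoSens reporter cells, DMSO-delivered compounds, 23 h at 37 C, CellTiter-Fluor fluorescence.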

[2] = Nuclear factor erythroid 2-related factor 2/antioxidant responsive element (Nrf2/ARE) small molecule agonists: luciferase reporter gene qHTS assay in human keratinocytes (AID 1919969); also: nearly all actives have a fitted effect of over 35% in size
[3] = target: Gonadotropin-releasing hormone receptor (Homo sapiens) (UniProt P30968); assay: Human gonadotropin-releasing hormone receptor (GnRHR) small molecule agonists, calcium flux assay in GnRHR-HEK293 cells (AID 1920063); also: nearly all actives have a fitted effect of over 35% in size
In short: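 Tox21-format agonist screen using human GnRHR-expressing HEK293 cells and a fluorescent calcium dye; kinetic 3-min fluorescence reading after compound addition, 15-point concentration series run in triplicate.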

[4] = target: KiSS-1 receptor (Homo sapiens) (UniProt Q969F8); assay: Human kisspeptin (KISS1R) small molecule agonists, calcium flux assay in KISS1R-HEK293 cells (AID 1920064; active = well fitted curve in the direction sought with a large enough effect in the repeat runs; an effect the other way counts as inactive or inconclusive)
In short: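 Intracellular calcium mobilization in KISS1R-HEK293 cells was recorded by fluorescence (Ex/Em 480/540) for 3 min following compound addition to cells pre-loaded 1 h with calcium dye.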

[5] = p53 small molecule agonists, cell-based qHTS assay with human liver microsomes: qHTS cell viability counter screen (AID 1963579); also: nearly all actives have a fitted effect of over 45% in size
In short: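 Cells carrying the p53 response-element beta-lactamase reporter are treated for 16 h at 37 C with test compounds in the presence of human liver microsomes and NADPH (both 0.5 mg/mL final); ATP-based CellTiter-Glo luminescence then reports viability.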

[6] = p53 small molecule agonists, cell-based qHTS assay with rat liver microsomes: qHTS cell viability counter screen (AID 1963580); also: nearly all actives have a fitted effect of over 45% in size
In short: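 p53RE-bla HCT-116 cells were exposed 16 h at 37 C to compounds with rat liver microsomes (0.5 mg/mL) and NADPH (0.5 mg/mL). Viability was measured in the same wells as ATP content by CellTiter-Glo luminescence.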

[7] = target: 5-hydroxytryptamine receptor 2A (Homo sapiens) (UniProt P28223); assay: 5-hydroxytryptamine receptor 2A (HTR2A) small molecule agonists, cell-based qHTS assay (AID 1963587); also: nearly all actives have a fitted effect of over 30% in size
In short: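 CHO cells stably expressing human HTR2A, plated 18 h, loaded with calcium dye 1 h at 37 C. Agonist mode: compounds added and intracellular calcium fluorescence recorded kinetically for 2 min at 1 sec intervals.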

[8] = target: Muscarinic acetylcholine receptor M1 (Homo sapiens) (UniProt P11229); assay: Cholinergic receptor muscarinic 1 (CHRM1) small molecule antagonists, cell-based qHTS assay (AID 1963588); also: nearly all actives have a fitted effect of over 40% in size
In short: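 CHRM1-CHO calcium-flux assay, antagonist mode. Cells were seeded 18 h, dye-loaded 1 h at 37 C and given compound for 5 min at RT, then acetylcholine was added at 50nM. FDSS fluorescence was read 3 min; 15 concentrations, three runs.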

[9] = target: Muscarinic acetylcholine receptor M1 (Homo sapiens) (UniProt P11229); assay: Cholinergic receptor muscarinic 1 (CHRM1) small molecule agonists, cell-based qHTS assay (AID 1963589); also: nearly all actives have a fitted effect of over 35% in size
In short: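 Stable CHRM1-CHO cells (human receptor) were incubated 18 h, dye-loaded for 1 h at 37 C and exposed to test compounds for agonist activity, with calcium-dependent fluorescence followed kinetically.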

[10] = cAMP Responsive Elements (CRE) small molecule agonists, cell-based qHTS assay (AID 1963590)
In short: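 FRET-based beta-lactamase readout (LiveBLAzer B/G, 2 h RT) quantified CRE activation in HEK 293T CRE-bla cells after 3 h treatment with DMSO-dissolved compounds.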

[11] = cAMP Responsive Elements (CRE) small molecule antagonists, cell-based qHTS assay (AID 1963591; active = well fitted inhibition curve with a large enough effect in the signal ratio in the repeat runs, not every such curve was filed as active; the % refers to the signal ratio)
In short: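 qHTS in CRE-bla HEK 293T cells: compound in DMSO, then 0.25 uM NKH477 (final), 3 h at 37 °C/5% CO2; beta-lactamase FRET read-out after 2 h substrate incubation.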

[12] = target: Beta-2 adrenergic receptor (Homo sapiens) (UniProt P07550); assay: Adrenergic beta2 receptor (ADRB2) small molecule antagonists, cell-based qHTS assay (AID 1963592); also: series mostly up to about 92 µM; nearly all actives have a fitted effect of over 50% in size
In short: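 Cells (CHO, stable ADRB2 overexpression) incubated 18-20hr at 37C; compounds added from DMSO; agonist mix (1nM isoproterenol, 100uM IBMX, 25uM Ro-20-1724) added; 0.5hr RT; d2-cAMP and anti-cAMP-cryptate added; 1hr RT; 665/615 nm read.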

[13] = target: Beta-2 adrenergic receptor (Homo sapiens) (UniProt P07550); assay: Adrenergic beta2 receptor (ADRB2) small molecule agonists, cell-based qHTS assay (AID 1963593);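 also: CHO cells stably overexpressing human ADRB2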
In short: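 CHO cells stably over-expressing ADRB2 were plated overnight at 37C, then dosed with compounds plus a stimulation mix containing 100uM IBMX and 25uM Ro-20-1724 for 0.5hr at room temperature. cAMP was measured by HTRF competition, 1hr.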

[14] = target: D(2) dopamine receptor (Homo sapiens) (UniProt P14416); assay: Dopamine D2 receptor (DRD2) small molecule agonists, cell-based qHTS assay (AID 1963594); also: nearly all actives have a fitted effect of over 35% in size
In short: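 HEK293 cells stably expressing human DRD2, pre-treated with PDE inhibitor Ro20-1724 (0.1 mM final) and compound 10 min at room temperature, then stimulated with NKH477 (200nM […]) for 30 min. cAMP read by HTRF (665/620 nm).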

[15] = target: D(2) dopamine receptor (Homo sapiens) (UniProt P14416); assay: Dopamine D2 receptor (DRD2) small molecule antagonists, cell-based qHTS assay (AID 1963595; active = well fitted inhibition curve with a large enough effect in the signal ratio in the repeat runs, with a control signal flat; the % refers to the signal ratio)
In short: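 HEK293 cells stably expressing DRD2 were preincubated with 0.1 mM Ro20-1724, then with compound for 10 min at room temperature. Cells were stimulated with 200 nM NKH477 plus 12 nM quinpirole for 30 min, and cAMP was read by HTRF.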

[16] = p53 small molecule agonists, cell-based qHTS assay: qHTS cell viability counter screen (AID 1963581); also: nearly all actives have a fitted effect of over 45% in size
In short: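 Compounds are pinned onto HCT-116 p53RE-bla cells and left 16 h at 37 C. Following the reporter FRET read, ATP is quantified by CellTiter-Glo luminescence after 30 min at room temperature.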

[17] = target: 5-hydroxytryptamine receptor 2A (Homo sapiens) (UniProt P28223); assay: 5-hydroxytryptamine receptor 2A (HTR2A) small molecule antagonists, cell-based qHTS assay (AID 1963586); also: nearly all actives have a fitted effect of over 45% in size
In short: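 Antagonist-mode intracellular calcium assay: DOI (4 nM) added after 5 min compound pre-incubation at room temperature to dye-loaded HTR2A-CHO cells. Fluorescence followed for 3 min, sampled every second.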

[18] = G protein-coupled receptor (GPCR) small molecule agonists, calcium flux assay: HEK293 wild type cell line counter screen (AID 1920065)
In short: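 In this agonist-mode screen, ATP is the positive control and DMSO the vehicle. Cells grow 18 h before a 1 h dye incubation at 37 C; signal is taken at Ex/Em 480/540 over 3 min.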

[19] = p53 small molecule agonists, cell-based qHTS assay with rat liver microsomes (AID 1963578)
In short: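 Read-out is beta-lactamase reporter fluorescence (LiveBLAzer, 2 h, room temperature, dark) in p53RE-bla cells treated 16 h at 37 C with compound, rat liver microsomes and NADPH, both 0.5 mg/mL final.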

[20] = p53 small molecule agonists, cell-based qHTS assay (AID 1963582; active = well fitted activation curve with a large enough effect in the signal ratio in the repeat runs, not every such curve was filed as active; the % refers to the signal ratio)
In short: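 Agonist activity was scored from beta-lactamase FRET fluorescence in p53RE-bla cells treated 16 h at 37 C with compounds in DMSO, substrate incubation being 2 h at room temperature.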
% is scaled to controls: 0 for no effect and ±100 for the full control effect.

Sequence of Beta-2 adrenergic receptor (Homo sapiens) (P07550 whole entry, looked up): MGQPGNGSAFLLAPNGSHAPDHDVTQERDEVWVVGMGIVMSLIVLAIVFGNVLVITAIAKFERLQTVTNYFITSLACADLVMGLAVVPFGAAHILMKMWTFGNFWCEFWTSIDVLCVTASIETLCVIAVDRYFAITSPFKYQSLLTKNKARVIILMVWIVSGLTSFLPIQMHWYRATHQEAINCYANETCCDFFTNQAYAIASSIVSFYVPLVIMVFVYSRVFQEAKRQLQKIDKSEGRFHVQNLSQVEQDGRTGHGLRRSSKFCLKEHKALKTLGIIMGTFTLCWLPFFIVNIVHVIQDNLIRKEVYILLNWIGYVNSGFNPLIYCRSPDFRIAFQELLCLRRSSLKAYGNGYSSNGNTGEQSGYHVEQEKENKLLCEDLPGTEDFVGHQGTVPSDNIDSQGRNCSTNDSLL
Sequence of Muscarinic acetylcholine receptor M1 (Homo sapiens) (P11229 whole entry, looked up): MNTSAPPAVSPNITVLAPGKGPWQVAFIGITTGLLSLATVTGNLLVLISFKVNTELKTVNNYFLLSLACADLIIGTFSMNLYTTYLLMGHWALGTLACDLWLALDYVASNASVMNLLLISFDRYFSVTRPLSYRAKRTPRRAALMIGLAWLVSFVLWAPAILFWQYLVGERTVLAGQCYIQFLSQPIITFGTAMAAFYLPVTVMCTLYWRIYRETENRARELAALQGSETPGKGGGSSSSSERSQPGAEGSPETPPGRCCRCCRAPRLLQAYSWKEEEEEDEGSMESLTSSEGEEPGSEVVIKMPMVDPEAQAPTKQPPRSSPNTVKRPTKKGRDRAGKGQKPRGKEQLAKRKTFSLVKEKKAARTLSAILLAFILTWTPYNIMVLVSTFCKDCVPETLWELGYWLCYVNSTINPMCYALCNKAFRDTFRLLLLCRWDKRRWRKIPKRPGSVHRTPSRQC
Sequence of KiSS-1 receptor (Homo sapiens) (Q969F8 whole entry, looked up): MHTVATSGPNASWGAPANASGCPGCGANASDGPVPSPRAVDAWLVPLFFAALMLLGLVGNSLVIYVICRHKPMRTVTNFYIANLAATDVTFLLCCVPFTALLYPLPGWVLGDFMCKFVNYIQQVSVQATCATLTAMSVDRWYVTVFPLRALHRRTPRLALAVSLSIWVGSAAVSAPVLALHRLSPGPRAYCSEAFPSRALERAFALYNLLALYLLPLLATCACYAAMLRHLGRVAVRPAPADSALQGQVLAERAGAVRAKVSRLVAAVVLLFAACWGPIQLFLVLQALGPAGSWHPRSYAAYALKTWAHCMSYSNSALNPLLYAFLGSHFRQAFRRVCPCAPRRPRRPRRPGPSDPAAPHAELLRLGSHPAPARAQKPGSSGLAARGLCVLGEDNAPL
Sequence of D(2) dopamine receptor (Homo sapiens) (P14416 whole entry, looked up): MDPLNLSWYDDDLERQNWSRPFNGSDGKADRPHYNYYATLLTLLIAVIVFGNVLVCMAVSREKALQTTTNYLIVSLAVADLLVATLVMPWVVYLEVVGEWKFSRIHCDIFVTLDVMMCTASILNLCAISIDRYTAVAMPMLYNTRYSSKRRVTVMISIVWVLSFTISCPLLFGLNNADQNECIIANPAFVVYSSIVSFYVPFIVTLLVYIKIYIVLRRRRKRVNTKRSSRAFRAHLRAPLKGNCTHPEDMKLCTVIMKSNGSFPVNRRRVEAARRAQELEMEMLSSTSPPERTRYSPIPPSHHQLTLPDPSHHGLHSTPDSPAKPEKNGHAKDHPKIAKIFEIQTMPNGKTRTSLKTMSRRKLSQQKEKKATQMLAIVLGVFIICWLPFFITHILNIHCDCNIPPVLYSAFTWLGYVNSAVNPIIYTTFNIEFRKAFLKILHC
Sequence of 5-hydroxytryptamine receptor 2A (Homo sapiens) (P28223 whole entry, looked up): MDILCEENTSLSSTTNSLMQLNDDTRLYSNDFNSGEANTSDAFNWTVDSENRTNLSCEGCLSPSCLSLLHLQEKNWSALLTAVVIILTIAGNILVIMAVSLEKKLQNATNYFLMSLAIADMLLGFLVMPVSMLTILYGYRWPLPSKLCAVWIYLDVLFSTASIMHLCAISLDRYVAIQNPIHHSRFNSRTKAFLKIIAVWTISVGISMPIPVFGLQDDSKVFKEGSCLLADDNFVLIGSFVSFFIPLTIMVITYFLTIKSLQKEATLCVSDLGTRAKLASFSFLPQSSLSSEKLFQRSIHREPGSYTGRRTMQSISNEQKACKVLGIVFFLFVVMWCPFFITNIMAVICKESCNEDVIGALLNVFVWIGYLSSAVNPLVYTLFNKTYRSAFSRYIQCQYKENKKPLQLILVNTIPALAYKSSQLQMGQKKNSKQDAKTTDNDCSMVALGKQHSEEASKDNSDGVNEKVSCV
Sequence of Gonadotropin-releasing hormone receptor (Homo sapiens) (P30968 whole entry, looked up): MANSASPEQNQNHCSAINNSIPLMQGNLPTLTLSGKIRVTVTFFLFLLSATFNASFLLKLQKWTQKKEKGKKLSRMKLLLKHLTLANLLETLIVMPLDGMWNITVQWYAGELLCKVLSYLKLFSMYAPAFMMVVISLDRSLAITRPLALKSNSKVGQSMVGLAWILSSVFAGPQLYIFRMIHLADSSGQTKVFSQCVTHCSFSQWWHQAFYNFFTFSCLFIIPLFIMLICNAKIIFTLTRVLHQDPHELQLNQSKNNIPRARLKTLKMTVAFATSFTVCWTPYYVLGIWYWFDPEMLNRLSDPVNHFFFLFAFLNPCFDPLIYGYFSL

N=C(N)N1CCc2ccccc2C1
inactive: activity change, negative = cytotoxicity [1] 2.9% [at 8.39 µM] | activity, positive = activation [2] -4.04% [at 8.39 µM] | activity change [3] 0.504% [at 5.22 µM, hits give high values] | activation [4] -0.218% [at 6.97 µM] | activity change, negative = cytotoxicity [5] -1.79% [at 5.99 µM] | activity change, negative = cytotoxicity [6] 0.465% [at 5.99 µM] | activation [7] -10.3% [at 7.02 µM] | activity, negative = inhibition [8] -1.92% [at 5.58 µM] | activation [9] 0.312% [at 6.97 µM] | activation [10] 0.166% [at 8.39 µM] | activity change, negative = inhibition [11] -2.28% [at 8.39 µM] | activity change, negative = inhibition [12] -8.55% [at 8.39 µM] | activation [13] 9.27% [at 8.39 µM] | activation [14] 22% [at 8.39 µM] | activity change, negative = inhibition [15] 16.9% [at 8.38 µM]

CCCc1ccc(OC)cc1
inactive: Potency [1] | Potency [2] | Potency [3] | Potency [4] | Potency [6] | Potency [16] | Potency [17] | Potency [7] | Potency [8] | Potency [9] | Potency [10] | Potency [11] | Potency [12] | Potency [14] | Potency [15]

O=S(=O)(O)c1cc(S(=O)(=O)O)c2ccc3c(S(=O)(=O)O)cc(S(=O)(=O)O)c4ccc1c2c43
inactive: activity change, negative = cytotoxicity [1] 0.791% [at 19 µM] | activity, positive = activation [2] -1.98% [at 19 µM] | activity change [3] 0.0619% [at 11.8 µM, hits give high values] | activation [18] 0.205% [at 11.8 µM] | activation [19] -1.38% [at 13.6 µM] | activity change, negative = cytotoxicity [5] -2.1% [at 13.5 µM] | activity change, negative = cytotoxicity [6] 1.49% [at 13.5 µM] | activity change, negative = cytotoxicity [16] -29.1% [at 13.5 µM] | activation [20] 4.26% [at 13.5 µM] | activation [7] -0.138% [at 15.9 µM] | activity, negative = inhibition [8] -5.56% [at 12.6 µM] | activation [9] -0.115% [at 15.8 µM] | activation [10] 0.24% [at 19 µM] | activity change, negative = inhibition [11] -8.72% [at 18.9 µM] | activity change, negative = inhibition [12] 1.38% [at 19 µM] | activation [14] 0.241% [at 19 µM]

O=S(=O)(Oc1ccc(Cl)cc1)c1ccccc1
inactive: Potency [1] | Potency [2] | Potency [3] | Potency [4] | Potency [19] | Potency [5] | Potency [6] | Potency [20] | Potency [17] | Potency [7] | Potency [9] | Potency [10] | Potency [11] | Potency [12] | Potency [14]

COc1cccc2sc(N)nc12
inactive: Potency [1] | Potency [2] | Potency [3] | Potency [4] | Potency [5] | Potency [6] | Potency [16] | Potency [17] | Potency [7] | Potency [8] | Potency [9] | Potency [10] | Potency [11] | Potency [12] | Potency [14] | Potency [15]

CCN1C=CN(C)C1C (stereo unspecified)
inactive: Potency [1] | Potency [2] | Potency [3] | Potency [4] | Potency [5] | Potency [6] | Potency [16] | Potency [17] | Potency [7] | Potency [8] | Potency [9] | Potency [10] | Potency [11] | Potency [12]
